# The list is not random: actives were taken first. Their share in the collection is about 8.2%.
# SW480 rereplic: inducers of DNA re-replication in SW480 colon cancer cells; SW480 DNA re-replication, Hoechst DNA content imaging, 48 h; Potency, µM (series often up to 46.1 µM), for inactives: top-dose re-replication activation, hits mostly activators; 340,000 compounds, 1.8% hits; AID 624297; also: % of control where 0% means no effect; nearly all actives have a fitted effect of over 55% in size
#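 Image-based DNA-content assay: after two days of treatment, nuclei were labelled with the DNA dye Hoechst and imaged, and hits were compounds raising the count of nuclei showing high fluorescence intensity.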
# MCF10A rereplic: inducers of DNA re-replication in MCF 10A breast cells. MCF 10A DNA re-replication, Hoechst nuclear intensity, 48 h. Potency, µM (highest dose often 46.1 µM), without a hit: at the top dose activity, positive = re-replication, most hits filed as activators. 350,000 compounds, 2.9% hits. AID 624296; also: % of control where 0% means no effect; nearly all actives have a fitted effect of over 50% in size
# ELG1 repair inh: ELG1-dependent DNA repair inhibition; 330,000 compounds, 2.3% hits; HEK293T ELG1-luciferase reporter, luminescence, 16 h; DNA damage induced by 5-fluorouridine; Potency, µM (highest dose often 46.1 µM), for inactives: at the highest dose activity change, negative = inhibition, actives largely listed as inhibitors; AID 504467; also: % is scaled to controls: 0 for no effect and ±100 for the full control effect; nearly all actives have a fitted effect of over 55% in size
#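 HEK293T cells expressing luciferase-tagged ELG1 (2,000/well) received 5-Fluorouridine plus compound or DMSO for 16 hr at 37 °C. Luciferase was read by ONE-Glo luminescence after 30 min at room temperature.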
# KB-3-1 cytotox: KB-3-1 parental cell cytotoxicity. KB-3-1 viability, CellTiter-Glo ATP luminescence, 72 h. Potency, µM (doses to about 46.1 µM), usual class: cytotoxic. 400,000 compounds, 1.4% hits; also: % is scaled to controls: 0 for no effect and ±100 for the full control effect; nearly all actives have a fitted effect of over 60% in size
#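 Luminescent ATP read-out (CellTiter-Glo) measures survival of drug-naive KB-3-1 cells after 72 h compound exposure at 37 °C. Titration series was screened from lowest to highest concentration, with DMSO vehicle plates as background controls.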
# KB-V1 cytotox: kills drug-selected multidrug resistant KB-V1 cells; KB-V1 MDR cells viability, CellTiter-Glo, 72 h; Potency, µM (doses to about 46.1 µM), actives largely listed as cytotoxic; 400,000 compounds, 3.4% hits; also: % is scaled to controls: 0 for no effect and ±100 for the full control effect; nearly all actives have a fitted effect of over 60% in size
#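 Following 72 h at 37 degrees C with compound, KB-V1 cell viability was read by CellTiter-Glo luminescence, medium being phenol-red-free DMEM plus 10% FBS; concentration-response parameters came from normalized, curve-fitted qHTS data.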
# Starred values were filed as active, the others as inactive; i = inactive; ? = inconclusive; . = not tested or not shown; ! = a repeat was not active; [ ] = another dose, or the depositor's remark. Calls follow the shape of the dose curve; as a rule, active = well fitted curve in the direction sought with a large enough effect; inconclusive = small, poorly fitted or top-dose-only effect, or another doubt; inactive = no such curve, though single readings can be large; an effect the other way counts as inactive or inconclusive. Potency is read from the fitted curve at half-maximal effect.
SMILES,SW480 rereplic,MCF10A rereplic,ELG1 repair inh,KB-3-1 cytotox,KB-V1 cytotox
COC(=O)C1=C(c2ccc(OCc3ccccc3)cc2)C[C@@H]2CC[C@H]1N2C(=O)NCc1ccccc1OC,.,.,.,21µM*,?
COc1ccc(C(=O)CN2CCCCC2)cc1,2%,-2%,?,i,?
Cc1cc(=O)oc2cc(OCC(=O)N3C[C@H]4C[C@@H](C3)c3cccc(=O)n3C4)c(Cl)cc12,-5%,-19%,?,i,i
CCCCN1C(=O)NC(=O)C2(Cc3c(nc4ccccn4c3=O)N3CCc4ccccc4C32)C1=O (centres undefined),-3%,1%,?,i,i
CCCCCCOc1ccc(C(=O)n2cnc(N)n2)cc1,-4%,23µM*,16%,i,i
CC(C)(C)c1ccc(C(=O)NC(=S)Nn2cnnc2)cc1,1%,?,?,i,i
N#Cc1ccccc1Cn1cc(C(=O)c2cccs2)c2ccccc21,-2%,3%,?,i,?
Cn1nc(-c2ccccc2)nc2c(=O)n(C)c(=O)nc1-2,.,.,.,4.6µM*,5.8µM*
C[n+]1c2ccccc2nc2ccc(NCCO)cc21,?,-2%,8.2µM*,?,?
COc1ccc(N=C(C)c2c(O)[nH]c(=O)[nH]c2=O)cc1,-91%,?,8%,i,?
Cc1[nH]n(-c2ccccc2)c(=O)c1C(c1ccc([N+](=O)[O-])cc1)c1c(C)[nH]n(-c2ccccc2)c1=O,-11%,23µM*,-10%,?,i
COC(=O)C1=C(c2ccc(-c3ccccc3)c(F)c2)C[C@@H]2CC[C@H]1N2C(=O)N1CCC(O)CC1,-7%,18%,?,i,i
O=C(CCS(=O)(=O)c1ccccc1)Nc1nnc(-c2ccco2)o1,12%,?,11%,i,i
CC[C@]1(C(=O)OC)[C@H]2C(=O)N(Cc3ccccc3)C(=O)[C@H]2[C@H]2CN=C(SCc3ccc(C(=O)OC)cc3)N21,?,-2%,?,?,i
Cc1cc(C)c(C(=O)CN2CCOCC2)c(C)c1,9.2µM*,8.2µM*,-1%,i,i
COC(=O)C1=C(c2ccc(-c3ccccc3)c(F)c2)C[C@@H]2CC[C@H]1N2C(=O)N1CCCCC1,-57%[9.22 µM],?,0%,i,?
COc1ccccc1OCCNC(=O)c1cc(=O)[nH]c2ccccc12,-2%,0%,?,i,i
COc1ccc(CCn2c(O)c(/C=N/N3CCOCC3)c(=O)[nH]c2=O)cc1OC,-2%,-1%,18µM*,i,i
CN1CCC[C@@H]1c1cccnc1,-14%,-6%,.,.,.
CCN(CCNc1ccc([N+](=O)[O-])c2cccnc12)S(=O)(=O)c1ccccc1,-9%,10%,9%,i,i
CC(C)(C)OC(=O)c1ncn2c1[C@@H]1CCCN1C(=O)c1c(Br)cccc1-2,1%,14%,.,.,.
Cc1cccc(-n2c(/C=C/c3ccc([N+](=O)[O-])o3)nc3ccccc3c2=O)c1,6.5µM*,2.3µM*,?,10µM*,10µM*
CC(C)Nc1ccc(Nc2ccccc2)cc1,24µM*,?,?,18µM*,i
Cc1cccc(N2C(=O)NC(=O)/C(=C\c3cccn3-c3ccc(Cl)cc3)C2=O)c1,?,?,?,?,18µM*
CN(C(=O)CNC(=O)OCc1ccccc1)c1ccc(Br)cc1C(=O)c1ccccc1Cl,12µM*,8.2µM*,-19%,2.3µM*,3.7µM*
SMILES,SW480 rereplic,MCF10A rereplic,ELG1 repair inh,KB-3-1 cytotox,KB-V1 cytotox
COc1ccc(C2/C=C\CN(C(=O)Oc3ccc(C(F)(F)F)cc3)CC(=O)N2Cc2ccc(F)cc2)cc1 (centres undefined),22%,?,4%,i,i
C[C@H]1[C@@H](OS(=O)(=O)O)C[C@@H]2C[C@H]([C@@H](O)c3cc(=O)[nH]c(=O)[nH]3)NC3=NC[C@H]1N32,?,?,.,1µM*,2.1µM*
N#CSCC(=O)N1c2ccccc2CCc2ccccc21,?,?,?,?,23µM*
c1ccc2c(c1)cc1ccc3cccc4ccc2c1c34,21µM*,?,.,i,i
CC1CC(C)(O)CC(C(O)CC2CC(=O)NC(=O)C2)C1=O (centres undefined),?,?,.,0.92µM*,6.5µM*
COc1ccc(NCC(=O)N2CCCC2)cc1Cl,0%,3%,?,i,i
C=CCn1c(O)c(C(CC)=NCc2cccnc2)c(=O)[nH]c1=O,2%,6%,?,i,i
COc1cc2c3cc1Oc1c(OC)c(OC)cc4c1[C@H](Cc1ccc(cc1)Oc1cc(ccc1O)C[C@H]3N(C)CC2)N(C)CC4,16%,45%,19%,i,?
Nc1ncnc2c1ncn2[C@@H]1O[C@@H]2COP(O)(=S)O[C@H]2[C@H]1O (some centres undefined),.,.,.,i,i
O=C1OC(c2ccc(O)c(S(=O)(=O)O)c2)(c2ccc(O)c(S(=O)(=O)O)c2)c2c(Br)c(Br)c(Br)c(Br)c21,-2%,-5%,.,.,.
Oc1ccc(C2NCc3ccccc3-n3cccc32)cc1Cl (centres undefined),3%,?,-10%,i,i
CC1CCN(c2nc(-c3ccc(F)cc3)cc(C(F)(F)F)n2)CC1,0%,?,3%,i,i
CCC(C)C1NC(=O)C2CCCN2C(=O)C(CC(C)C)OC(=O)CCNC(=O)C(C)N(C)C(=O)C(C(C)C)N(C)C1=O (centres undefined),12µM*,?,.,4.6µM*,i
C#CCOC(C(=O)OCCN(C)C)(c1ccccc1)c1ccccc1,5%,7%,.,.,.
Cc1ccc(C(C)C)c(OCC(=O)N2CCN(CCc3ccncc3)CC2)c1,.,.,.,i,i
O=C1C=C(N2CC2)c2ccccc2C1=O,.,.,.,21µM*,i
COc1cc2c(cc1OC)-c1c(OC)c(OC)cc3c1[C@H](C2)N(C)CC3,-1%,13%,0%,?,13µM*
Cn1c(=O)oc2cc(NC(=O)CCl)ccc21,?,17%,?,?,?
Cc1cccc(-n2c(O)c(/C=C3/C(c4ccccc4)=Nc4ccccc43)c(=O)[nH]c2=O)c1,3.7µM*,3.7µM*,19%,5.2µM*,?
CCCCCn1c(=O)c(C(=O)Nc2ccccn2)c(O)c2ccccc21,3%,-4%,-1%,i,6.5µM*
CCCCCn1c(NC(=O)c2ccco2)c(C(=O)OCC)c2nc3ccccc3nc21,3.7µM*,5.8µM*,-24%,i,i
COc1ccc(Cc2nccc3cc(OC)c(OC)cc23)cc1OC,?,?,-12%,i,?

# Screening data: PubChem, National Center for Advancing Translational Sciences (NCATS)
